Assay [1] in a line: qHTS assay for small molecule agonists of the p53 signaling pathway (AID 651631; calls by dose curve; also: nearly all actives have a fitted effect of over 15% in size). The method in brief:
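p53RE-bla HCT-116 cells; compounds 16 h, 37 °C; LiveBLAzer B/G FRET substrate 2 h RT; fluorescence intensity read-out, qHTS format.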
In general terms: Quantitative high-throughput screening tests each substance at several concentrations.

A short description of assay [2]: qHTS assay for small molecules that induce genotoxicity in human embryonic kidney cells expressing luciferase-tagged ATAD5 (AID 651632). Also: nearly all actives have a fitted effect of over 15% in size. The method in brief: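 Luminescent reporter readout, HEK293T ATAD5-luc line: 16 hr drug exposure (37C, 5% CO2) followed by Amplite, 30 min RT.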
The nature of assay [3]: qHTS assay for small molecule agonists of the p53 signaling pathway - cell viability (AID 651633; calls by dose curve;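 also: p53RE-bla HCT reporter cells with a stable beta-lactamase p53 reporter; series mostly up to about 83 µM; nearly all actives have a fitted effect of over 30% in size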). The method in brief: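 p53RE-bla cells, seeded at 4,000 per well and rested 5 h at 37 C/5% CO2, received compounds in DMSO for 16 h at 37 C. CellTiter-Glo was then added, and luminescence was read after 30 min at room temperature to gauge cytotoxicity.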
Assay [4] is described as follows: qHTS assay for small molecules that induce genotoxicity in human embryonic kidney cells expressing luciferase-tagged ATAD5 - cell viability (AID 651634; calls by dose curve; also: nearly all actives have a fitted effect of over 25% in size). The method in brief:
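Viability read: CellTiter-Fluor fluorescence, 30 min at 37C. Cells: HEK293T, luciferase-tagged ATAD5. Exposure: 15.5 hr, 37C, 5% CO2, compound or DMSO vehicle.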

Assay [5] is described as follows: qHTS assay for small molecule disruptors of the mitochondrial membrane potential - cell viability (AID 720634; calls by dose curve;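 also: human HepG2 liver cancer cells; series mostly up to about 83 µM; nearly all actives have a fitted effect of over 20% in size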). The method in brief:
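HepG2, 1 hr compound, 37 C. ATP luminescence via CellTiter-Glo, 30 min RT, same well as m-MPI.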

The nature of assay [6]: qHTS assay for small molecule disruptors of the mitochondrial membrane potential (AID 720635). Also: potency is read from the fitted curve at half-maximal effect. The method in brief:
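HepG2 cells (2,000/well) attached overnight at 37C, then took compound for 1 hr at 37C, 5% CO2. Mito-MPS dye was added for 30 min; fluorescence was read at 490/535 nm (monomers) and 540/590 nm (aggregates).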

Assay [7] is described as follows: qHTS assay to test for compound auto fluorescence at 590 nm (red) in HepG2 cells (AID 720674). The method in brief: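 Rose Bengal sodium served as the red fluorophore standard. HepG2 monolayers (overnight attachment, MEM with 10% FBS) were exposed to test compounds for 1 hr at 37 C and read at Ex 540/Em 590 nm.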
Assay [8] is described as follows: qHTS assay to test for compound auto fluorescence at 460 nm (blue) in HEK293 cells (AID 720678). The method in brief:
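After cell attachment (4-5 hr, 37C), compounds were pinned onto HEK293 monolayers in 10% dialyzed FBS medium. The blue channel (405/460 nm) was read following overnight culture. Equivalency was calculated against triamterene.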

Assay [9] can be described thus: qHTS assay to test for compound auto fluorescence at 590 nm (red) in HEK293 cells (AID 720679). The method in brief: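 Plates of HEK293 cells (10% dialyzed FBS) are treated with 23 nL compound or DMSO vehicle after a 4-5 hr attachment period, incubated overnight at 37C, and read for red fluorescence at 540/590nm.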
Assay [10] in a line: qHTS assay to test for compound auto fluorescence at 460 nm (blue) in HEK293 cell free culture (AID 720681). The method in brief:
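Test compounds were pinned into cell-free culture medium (DMEM with 10% FBS) and fluorescence was read directly at Ex/Em 405/460 nm. Signals were expressed as fluorescence equivalents of triamterene, with DMSO vehicle as control.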

Assay [11] can be described thus: qHTS assay to test for compound auto fluorescence at 535 nm (green) in HEK293 cell free culture (AID 720682). The method in brief:
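Cell-free medium (DMEM, 10% FBS) receives compound or DMSO by pintool. Plate read directly at Ex 485/Em 535 nm. Signal converted to fluorescein equivalency.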

The nature of assay [12]: qHTS assay to test for compound auto fluorescence at 590 nm (red) in HEK293 cell free culture (AID 720683). The method in brief:
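Tox21 10K library compounds were pinned into cell-free DMEM with 10% FBS and fluorescence was read at excitation 540 nm. Activity is expressed as Rose Bengal sodium equivalency.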

Assay [13] in a line: qHTS assay to test for compound auto fluorescence at 460 nm (blue) in HepG2 cell free culture (AID 720685). The method in brief:
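Compound (23 nL) or DMSO pinned into cell-free MEM with 10% FBS; blue fluorescence read at 405/460 nm excitation/emission, expressed as auto-fluorescence equivalency to triamterene.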

Assay [14] can be described thus: qHTS assay to test for compound auto fluorescence at 535 nm (green) in HepG2 cell free culture (AID 720686).
A short description of assay [15]: qHTS assay to test for compound auto fluorescence at 460 nm (blue) in HepG2 cells (AID 720687). The method in brief:
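Cells (2,000/well in MEM with 10% FBS) attached overnight at 37 C, then were exposed to compound or DMSO for 1 hr at 37 C, 5% CO2. Fluorescence read at Ex/Em 405/460 nm, expressed as triamterene-equivalent signal.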

In assay [16] the target is Glucocorticoid receptor (Homo sapiens) (UniProt P04150). Briefly: qHTS assay to identify small molecule agonists of the glucocorticoid receptor (GR) signaling pathway (AID 720691; active = well fitted activation curve with a large enough effect in the signal ratio in the repeat runs, not every such curve was filed as active; the % refers to the signal ratio). The method in brief: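 qHTS in GR-bla HeLa cells: 4 h settling at 37 C/5% CO2, 18 h compound incubation at 37 C, 2 h LiveBLAzer B/G FRET substrate at room temperature, fluorescence intensity measured.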
Chain of Glucocorticoid receptor (Homo sapiens) (P04150 whole entry, looked up): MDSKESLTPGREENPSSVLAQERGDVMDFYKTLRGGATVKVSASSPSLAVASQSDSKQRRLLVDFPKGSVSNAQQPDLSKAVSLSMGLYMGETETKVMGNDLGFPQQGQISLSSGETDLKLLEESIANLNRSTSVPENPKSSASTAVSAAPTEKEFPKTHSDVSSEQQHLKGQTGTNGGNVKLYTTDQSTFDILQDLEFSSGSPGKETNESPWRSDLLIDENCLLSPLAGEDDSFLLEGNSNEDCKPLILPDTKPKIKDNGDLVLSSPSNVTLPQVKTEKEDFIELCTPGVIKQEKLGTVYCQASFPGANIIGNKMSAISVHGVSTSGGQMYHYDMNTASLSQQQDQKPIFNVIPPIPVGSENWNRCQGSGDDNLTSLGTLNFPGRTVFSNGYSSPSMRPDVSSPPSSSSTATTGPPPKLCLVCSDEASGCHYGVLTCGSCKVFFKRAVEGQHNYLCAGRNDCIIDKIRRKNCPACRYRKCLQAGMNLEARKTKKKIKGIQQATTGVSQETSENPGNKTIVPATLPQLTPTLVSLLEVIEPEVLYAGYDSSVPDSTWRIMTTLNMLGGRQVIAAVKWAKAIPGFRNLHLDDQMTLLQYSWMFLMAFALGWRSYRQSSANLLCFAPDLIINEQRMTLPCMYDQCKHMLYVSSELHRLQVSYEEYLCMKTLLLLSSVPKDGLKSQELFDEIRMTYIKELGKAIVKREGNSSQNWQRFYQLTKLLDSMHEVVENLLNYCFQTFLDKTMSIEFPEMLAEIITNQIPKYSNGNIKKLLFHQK

Assay [17] shares this target. As to the kind of experiment: qHTS assay to identify small molecule antagonists of the glucocorticoid receptor (GR) signaling pathway (AID 720692; active = well fitted inhibition curve with a large enough effect in the signal ratio in the repeat runs, not every such curve was filed as active; the % refers to the signal ratio). The method in brief:
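Inhibition of glucocorticoid signalling is measured in HeLa cells with a GRE-controlled beta-lactamase reporter; cells are co-treated with compound and 5 nM dexamethasone (final) for 18 h before FRET substrate readout.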

Assay [18] is described as follows: qHTS assay to test for compound auto fluorescence at 535 nm (green) in HepG2 cells (AID 720675).
A short description of assay [19]: qHTS assay to test for compound auto fluorescence at 535 nm (green) in HEK293 cells (AID 720680).
The nature of assay [20]: qHTS assay to test for compound auto fluorescence at 590 nm (red) in HepG2 cell free culture (AID 720684). The method in brief:
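Red fluorescence (540 nm excitation, 590 nm emission) was measured after compound transfer into cell-free MEM supplemented with 10% FBS. Values are equivalencies against Rose Bengal sodium.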

Values joined by “and” are separate entries in the source; they are usually repeats but may differ in a detail not shown here. Equal entries are not always repeated. Records with an inconclusive call do not appear. Active and inactive are the calls of the source. Unless noted, calls follow the shape of the dose curve; as a rule, active = well fitted curve in the direction sought with a large enough effect in the repeat runs; inconclusive = weak or mixed curves; inactive = no such curve, though single readings can be large; an effect the other way counts as inactive or inconclusive.

Regarding `O=C(O)c1ccccn1`, the outcome in assay [1], in assay [2], in assay [3], in [4], in assay [7] and in [8] was inactive. Also, the compound was called inactive in assay [9], in assay [10], in assay [11], in assay [12], in [13] and in [14]. The compound was called inactive in assay [15] and in [16]. The Potency entry in assay [5], in [6] and in assay [17] was “inactive” in each case.
Regarding `CCC[N+](=O)[O-]`, the compound was classed as inactive in assay [1], in assay [2], in [4], in [7], in assay [18] and in [8]. Besides, the call in [9], in assay [19], in assay [10], in assay [11], in assay [12] and in assay [20] was inactive. In addition, the compound was classed as inactive in assay [13], in assay [14] and in assay [15]. Moreover, the Potency result in assay [5] and in assay [6] was “inactive” in each case.
As to `CC(C)(C)OOC(=O)c1ccccc1`, the call in [1], in assay [2], in assay [4], in assay [7], in assay [18] and in assay [8] was inactive. Besides, the result in [9], in assay [19], in assay [10], in assay [11], in assay [12] and in assay [20] was inactive. The call in [13], in assay [14], in [15] and in [16] was inactive. In addition, the Potency result in assay [5], in assay [6] and in [17] was “inactive” each time.
As to `CCOP(OCC)OCC`, the result in assay [1], in assay [2], in [4], in [7], in assay [18] and in assay [8] was inactive. Besides, the result in [9], in assay [10], in assay [11], in assay [12], in assay [20] and in assay [13] was inactive. The compound was classed as inactive in [14] and in assay [15]. The Potency entry in assay [5] and in assay [6] was “inactive” throughout.
In the case of `CC(C)OC(=O)Nc1cccc(Cl)c1`, the compound was classed as inactive in assay [1], in assay [2], in assay [3], in [4], in [7] and in [18]. The compound was called inactive in [8], in assay [9], in assay [10], in [11], in [12] and in assay [13]. The call in assay [14] and in assay [15] was inactive. Moreover, the Potency in [6] is 47.9 µM (active) and 24.3 µM (active).
For `c1ccc2c(c1)oc1ccccc12`, the result in assay [1], in assay [2], in assay [4], in assay [7], in assay [18] and in assay [8] was inactive. Besides, the call in [9], in assay [19], in assay [10], in [11], in assay [12] and in assay [13] was inactive. The result in [14], in assay [15] and in assay [16] was inactive. Moreover, the Potency result in [5], in [6] and in assay [17] was “inactive” each time.
Consider `O=c1[nH]c(=O)[nH]c(=O)[nH]1`, for which the result in assay [1], in assay [2], in [4], in [7], in [18] and in assay [8] was inactive. Moreover, the result in [9], in [10], in [11], in assay [12], in assay [20] and in assay [13] was inactive. In addition, the result in assay [14], in [15] and in [16] was inactive. Besides, the Potency result in assay [5], in assay [6] and in assay [17] was “inactive” in each case.
Consider `NCCc1ccc(O)cc1`, for which the outcome in assay [1], in assay [2], in assay [4], in assay [7], in [18] and in [8] was inactive. In addition, the result in assay [9], in assay [10], in [11], in [12], in [13] and in assay [14] was inactive. Besides, the result in assay [15] and in assay [16] was inactive. In addition, the Potency entry in assay [5], in assay [6] and in [17] was “inactive” each time.
Turning to `O=[N+]([O-])c1ccccc1`, the result in [1], in assay [2], in assay [4], in assay [7], in assay [8] and in assay [9] was inactive. The compound was called inactive in assay [19], in assay [10], in assay [11], in assay [12], in [20] and in assay [13]. Besides, the compound was called inactive in assay [14], in assay [15] and in [16]. Moreover, the Potency entry in [5], in [6] and in assay [17] was “inactive” each time.

The values above are taken from PubChem BioAssay (Tox21).
